Molecules are shown by their SMILES. Values without a mark were called inactive.

What all share (assay): log2 ratio of Biotin-Ahx-Ub-VS probe labelling (fragment/DMSO); higher = less target engagement (more negative = stronger competition), active = hit call of the paper (q ≤ 0.05, log2 ratio ≤ -1)
Conditions in all cases: compound concentration: 200 uM; treatment time: 3 h

For one assay, the target named is T1, USP19 (UniProt O94966).
T1 sequence (whole entry): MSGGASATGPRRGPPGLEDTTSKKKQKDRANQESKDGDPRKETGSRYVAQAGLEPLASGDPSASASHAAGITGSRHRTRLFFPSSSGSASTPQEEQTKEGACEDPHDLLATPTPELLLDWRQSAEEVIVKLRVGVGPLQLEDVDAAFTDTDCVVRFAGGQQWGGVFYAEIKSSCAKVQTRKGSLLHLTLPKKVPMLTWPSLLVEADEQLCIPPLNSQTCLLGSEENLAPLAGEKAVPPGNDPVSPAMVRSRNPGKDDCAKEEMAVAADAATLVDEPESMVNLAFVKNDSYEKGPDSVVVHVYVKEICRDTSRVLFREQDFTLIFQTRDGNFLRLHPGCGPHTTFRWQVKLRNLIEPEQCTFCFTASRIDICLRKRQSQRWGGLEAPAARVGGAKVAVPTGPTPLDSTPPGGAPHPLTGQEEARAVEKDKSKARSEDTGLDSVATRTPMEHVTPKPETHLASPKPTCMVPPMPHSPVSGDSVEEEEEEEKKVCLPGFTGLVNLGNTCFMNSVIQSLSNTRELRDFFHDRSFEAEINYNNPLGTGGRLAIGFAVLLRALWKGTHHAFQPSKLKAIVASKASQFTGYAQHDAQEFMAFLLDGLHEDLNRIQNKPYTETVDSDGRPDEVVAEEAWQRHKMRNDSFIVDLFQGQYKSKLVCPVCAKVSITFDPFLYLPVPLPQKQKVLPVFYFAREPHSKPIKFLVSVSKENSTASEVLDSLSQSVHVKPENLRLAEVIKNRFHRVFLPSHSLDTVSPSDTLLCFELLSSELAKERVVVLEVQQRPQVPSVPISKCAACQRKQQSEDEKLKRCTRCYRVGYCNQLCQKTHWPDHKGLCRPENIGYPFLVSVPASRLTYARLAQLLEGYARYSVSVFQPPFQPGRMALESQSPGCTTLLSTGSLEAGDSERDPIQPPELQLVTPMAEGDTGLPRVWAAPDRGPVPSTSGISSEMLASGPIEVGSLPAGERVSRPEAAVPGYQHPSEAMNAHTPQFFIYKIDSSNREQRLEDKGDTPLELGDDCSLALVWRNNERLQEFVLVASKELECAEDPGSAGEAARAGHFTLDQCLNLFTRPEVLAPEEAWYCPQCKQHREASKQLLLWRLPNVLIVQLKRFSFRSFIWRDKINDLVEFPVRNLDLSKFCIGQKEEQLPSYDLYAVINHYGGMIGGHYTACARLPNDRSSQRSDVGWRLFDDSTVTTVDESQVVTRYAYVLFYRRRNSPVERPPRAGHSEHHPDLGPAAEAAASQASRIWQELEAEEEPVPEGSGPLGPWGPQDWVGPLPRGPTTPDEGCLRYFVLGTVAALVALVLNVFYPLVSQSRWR
Summed up: (§1)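 Using Biotin-Ahx-Ub-VS at 0.5 µM final for 1 h, DUBs were labelled in HEK293T lysate (495 µg per sample) that had first been treated in triplicate with fragment at 200 µM or vehicle for 3 h. NeutrAvidin enrichment, LysC and trypsin digestion and diaPASEF LC-MS/MS followed. Spectronaut label-free quantities were global-median-normalised. Values are average log2 fragment/vehicle ratios by unpaired t-test, using proteins with ≥2 unique peptides.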

The target of another assay is T2, USP22 (UniProt Q9UPT9).
T2 sequence (whole entry): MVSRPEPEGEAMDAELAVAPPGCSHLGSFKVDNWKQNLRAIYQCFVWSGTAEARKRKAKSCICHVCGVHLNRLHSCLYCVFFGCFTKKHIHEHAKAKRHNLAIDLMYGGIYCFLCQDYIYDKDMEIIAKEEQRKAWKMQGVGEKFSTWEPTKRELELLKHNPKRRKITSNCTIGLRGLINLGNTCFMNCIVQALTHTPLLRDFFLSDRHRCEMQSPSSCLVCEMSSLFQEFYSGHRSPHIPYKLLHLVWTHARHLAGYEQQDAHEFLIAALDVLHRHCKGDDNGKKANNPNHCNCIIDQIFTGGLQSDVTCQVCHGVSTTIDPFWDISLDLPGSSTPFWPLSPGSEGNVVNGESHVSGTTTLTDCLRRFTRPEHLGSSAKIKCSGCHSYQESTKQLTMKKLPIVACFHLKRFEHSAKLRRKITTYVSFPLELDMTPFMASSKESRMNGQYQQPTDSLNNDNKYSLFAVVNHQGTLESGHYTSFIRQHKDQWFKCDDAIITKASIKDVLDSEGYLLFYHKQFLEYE
Summed up:
as §1

In the next assay the target is USP24 (UniProt Q9UPU5). Put shortly:
as §1

Another assay has as its target T3, USP25 (UniProt Q9UHP3).
T3 sequence (whole entry): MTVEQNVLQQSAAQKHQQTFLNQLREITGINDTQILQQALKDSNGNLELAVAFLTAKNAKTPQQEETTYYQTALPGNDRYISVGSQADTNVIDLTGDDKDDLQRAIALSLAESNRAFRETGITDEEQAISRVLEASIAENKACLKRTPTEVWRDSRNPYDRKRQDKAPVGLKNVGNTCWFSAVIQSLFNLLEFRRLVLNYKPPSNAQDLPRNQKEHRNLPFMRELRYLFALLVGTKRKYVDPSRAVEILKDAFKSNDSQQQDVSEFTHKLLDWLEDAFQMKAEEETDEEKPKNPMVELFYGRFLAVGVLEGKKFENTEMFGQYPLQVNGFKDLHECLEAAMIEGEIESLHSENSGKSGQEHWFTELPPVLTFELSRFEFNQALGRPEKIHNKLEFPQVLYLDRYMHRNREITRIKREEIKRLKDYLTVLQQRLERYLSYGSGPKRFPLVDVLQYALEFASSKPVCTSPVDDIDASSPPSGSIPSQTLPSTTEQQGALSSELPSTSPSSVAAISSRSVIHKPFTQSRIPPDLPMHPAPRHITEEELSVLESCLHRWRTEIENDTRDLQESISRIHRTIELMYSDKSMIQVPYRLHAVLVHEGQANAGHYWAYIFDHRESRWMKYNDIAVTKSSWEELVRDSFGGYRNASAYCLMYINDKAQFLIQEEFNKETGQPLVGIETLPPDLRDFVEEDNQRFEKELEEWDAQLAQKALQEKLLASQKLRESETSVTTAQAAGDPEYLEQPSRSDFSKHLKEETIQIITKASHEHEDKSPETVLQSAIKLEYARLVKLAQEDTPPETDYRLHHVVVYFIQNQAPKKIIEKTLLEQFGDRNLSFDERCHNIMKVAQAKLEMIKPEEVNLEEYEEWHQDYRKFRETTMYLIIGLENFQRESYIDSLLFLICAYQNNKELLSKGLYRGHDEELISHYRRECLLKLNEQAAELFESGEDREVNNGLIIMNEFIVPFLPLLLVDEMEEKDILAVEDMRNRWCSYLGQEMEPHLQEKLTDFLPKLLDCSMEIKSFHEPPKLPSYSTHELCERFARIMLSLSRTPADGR
Put shortly:
as §1

The next assay addresses T4, USP28 (UniProt Q96RU2).
T4 sequence (whole entry): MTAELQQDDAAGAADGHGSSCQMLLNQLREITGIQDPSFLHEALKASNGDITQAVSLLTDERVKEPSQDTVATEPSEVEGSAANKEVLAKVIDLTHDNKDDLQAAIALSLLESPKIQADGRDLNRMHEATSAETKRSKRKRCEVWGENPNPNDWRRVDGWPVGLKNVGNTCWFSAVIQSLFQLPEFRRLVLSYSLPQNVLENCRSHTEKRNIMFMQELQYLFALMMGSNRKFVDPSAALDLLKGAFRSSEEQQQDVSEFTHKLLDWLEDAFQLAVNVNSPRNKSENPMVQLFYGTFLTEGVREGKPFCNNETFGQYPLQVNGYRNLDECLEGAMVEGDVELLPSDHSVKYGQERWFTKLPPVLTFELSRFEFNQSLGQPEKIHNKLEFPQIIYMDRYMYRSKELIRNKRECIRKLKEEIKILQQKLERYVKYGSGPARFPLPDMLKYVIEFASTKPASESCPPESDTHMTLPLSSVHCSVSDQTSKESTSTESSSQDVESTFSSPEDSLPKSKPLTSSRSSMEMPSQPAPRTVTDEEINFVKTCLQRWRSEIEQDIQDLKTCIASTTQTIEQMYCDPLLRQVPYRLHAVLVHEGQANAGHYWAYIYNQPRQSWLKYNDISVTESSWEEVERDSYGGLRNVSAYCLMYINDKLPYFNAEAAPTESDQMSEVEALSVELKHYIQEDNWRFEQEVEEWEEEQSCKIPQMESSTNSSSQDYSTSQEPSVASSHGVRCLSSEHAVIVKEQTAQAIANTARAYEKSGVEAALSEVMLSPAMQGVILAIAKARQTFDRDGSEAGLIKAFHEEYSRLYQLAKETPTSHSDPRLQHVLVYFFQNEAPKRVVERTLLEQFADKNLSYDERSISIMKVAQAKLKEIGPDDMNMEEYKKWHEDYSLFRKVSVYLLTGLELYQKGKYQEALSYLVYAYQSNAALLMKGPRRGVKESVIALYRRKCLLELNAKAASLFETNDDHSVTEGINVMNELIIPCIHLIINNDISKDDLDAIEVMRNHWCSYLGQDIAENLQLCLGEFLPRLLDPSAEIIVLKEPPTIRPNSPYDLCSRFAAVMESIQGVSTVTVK
Summed up: as §1

Chain of USP24 (Q9UPU5 whole entry): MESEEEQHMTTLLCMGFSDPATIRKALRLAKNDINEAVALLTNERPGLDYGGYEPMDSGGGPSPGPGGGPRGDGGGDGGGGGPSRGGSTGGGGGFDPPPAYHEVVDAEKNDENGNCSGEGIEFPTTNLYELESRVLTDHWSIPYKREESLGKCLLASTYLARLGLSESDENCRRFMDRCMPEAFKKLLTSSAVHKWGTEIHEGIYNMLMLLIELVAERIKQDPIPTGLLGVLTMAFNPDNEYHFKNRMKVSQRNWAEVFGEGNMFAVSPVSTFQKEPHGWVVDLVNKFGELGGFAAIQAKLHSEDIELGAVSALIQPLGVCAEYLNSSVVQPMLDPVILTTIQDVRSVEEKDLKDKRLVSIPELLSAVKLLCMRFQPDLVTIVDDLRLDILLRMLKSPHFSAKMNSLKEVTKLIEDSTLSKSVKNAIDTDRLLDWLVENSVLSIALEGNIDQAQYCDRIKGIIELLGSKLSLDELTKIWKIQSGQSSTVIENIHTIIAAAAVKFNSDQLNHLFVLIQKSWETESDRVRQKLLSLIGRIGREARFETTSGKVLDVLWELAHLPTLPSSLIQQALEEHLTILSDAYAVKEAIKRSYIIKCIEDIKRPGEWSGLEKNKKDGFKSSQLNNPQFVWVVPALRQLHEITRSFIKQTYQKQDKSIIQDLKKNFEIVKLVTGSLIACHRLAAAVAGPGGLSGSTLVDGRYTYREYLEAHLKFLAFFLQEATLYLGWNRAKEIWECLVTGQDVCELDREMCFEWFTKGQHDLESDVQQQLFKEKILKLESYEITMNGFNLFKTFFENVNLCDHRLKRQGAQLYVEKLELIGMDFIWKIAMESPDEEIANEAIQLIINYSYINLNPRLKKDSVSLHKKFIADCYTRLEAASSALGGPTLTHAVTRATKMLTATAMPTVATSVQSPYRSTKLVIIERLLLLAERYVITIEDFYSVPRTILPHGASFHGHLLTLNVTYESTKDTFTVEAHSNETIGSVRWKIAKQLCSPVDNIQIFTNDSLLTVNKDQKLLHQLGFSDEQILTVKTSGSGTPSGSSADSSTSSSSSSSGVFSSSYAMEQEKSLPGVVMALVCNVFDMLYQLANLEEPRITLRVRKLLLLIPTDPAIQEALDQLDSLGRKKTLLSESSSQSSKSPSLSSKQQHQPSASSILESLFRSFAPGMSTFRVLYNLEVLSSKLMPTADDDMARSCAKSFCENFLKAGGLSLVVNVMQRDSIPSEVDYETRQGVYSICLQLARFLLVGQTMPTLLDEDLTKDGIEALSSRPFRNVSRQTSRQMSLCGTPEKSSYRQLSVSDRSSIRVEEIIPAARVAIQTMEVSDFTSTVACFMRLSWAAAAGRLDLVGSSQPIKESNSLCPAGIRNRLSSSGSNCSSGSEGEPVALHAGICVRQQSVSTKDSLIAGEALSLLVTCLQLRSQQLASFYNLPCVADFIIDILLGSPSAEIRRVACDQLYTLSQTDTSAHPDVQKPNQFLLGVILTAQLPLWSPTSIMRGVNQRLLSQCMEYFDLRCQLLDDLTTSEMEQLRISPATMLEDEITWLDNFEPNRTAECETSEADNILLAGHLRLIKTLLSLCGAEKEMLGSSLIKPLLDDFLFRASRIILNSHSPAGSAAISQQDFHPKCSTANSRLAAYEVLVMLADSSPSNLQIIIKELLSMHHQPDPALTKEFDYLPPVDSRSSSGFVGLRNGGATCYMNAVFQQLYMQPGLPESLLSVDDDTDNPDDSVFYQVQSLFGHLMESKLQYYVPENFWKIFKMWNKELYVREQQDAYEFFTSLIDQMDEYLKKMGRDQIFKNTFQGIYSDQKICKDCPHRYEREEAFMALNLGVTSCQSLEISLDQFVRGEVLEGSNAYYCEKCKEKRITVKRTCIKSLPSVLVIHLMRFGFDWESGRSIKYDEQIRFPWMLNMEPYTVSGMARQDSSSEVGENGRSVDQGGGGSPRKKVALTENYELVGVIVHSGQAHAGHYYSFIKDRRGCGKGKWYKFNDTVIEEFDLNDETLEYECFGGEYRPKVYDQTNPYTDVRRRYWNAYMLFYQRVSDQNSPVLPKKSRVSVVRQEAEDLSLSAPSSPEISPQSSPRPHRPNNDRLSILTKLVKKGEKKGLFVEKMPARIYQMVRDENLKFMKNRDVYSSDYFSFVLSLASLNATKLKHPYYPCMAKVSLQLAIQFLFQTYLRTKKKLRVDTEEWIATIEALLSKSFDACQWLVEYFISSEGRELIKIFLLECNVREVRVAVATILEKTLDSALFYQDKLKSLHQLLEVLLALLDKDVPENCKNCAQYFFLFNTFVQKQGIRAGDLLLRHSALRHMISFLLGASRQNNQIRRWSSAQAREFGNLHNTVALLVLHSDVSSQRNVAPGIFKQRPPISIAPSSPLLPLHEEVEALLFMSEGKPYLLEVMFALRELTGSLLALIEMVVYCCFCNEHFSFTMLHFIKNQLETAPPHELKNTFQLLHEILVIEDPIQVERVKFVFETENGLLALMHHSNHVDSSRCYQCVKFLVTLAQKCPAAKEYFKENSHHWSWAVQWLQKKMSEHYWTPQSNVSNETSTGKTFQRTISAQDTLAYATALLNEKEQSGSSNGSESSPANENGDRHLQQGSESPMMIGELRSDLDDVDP

As for `Cc1c(C#N)c(NC(=O)CCl)n(Cc2ccco2)c1C`, the “log2 ratio of Biotin-Ahx-Ub-VS probe labelling” value in the assay with USP19 was -0.239; in the assay with USP22, -0.178; with USP24, -0.837; in the assay with USP25, -1.24 (active); with USP28, -1.76 (active).
